Results filed as inconclusive are left out. Activity calls are given as the source filed them. Calls come from the whole dose curve; as a rule, active = well fitted activation curve with a large enough effect in the signal ratio in the repeat runs, with a control signal flat (not every such curve was filed as active); inconclusive = weak or mixed curves; inactive = flat fitted curve, though single readings scatter; the % refers to the signal ratio.
Test: qHTS assay for small molecule activators of the heat shock response signaling pathway (AID 743210)
Details: HeLa HSE-bla reporter, beta-lactamase ratio, 5 h; series mostly up to 62.6 µM; activation: at the top concentration
In short: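 Activation of heat shock element-controlled beta-lactamase expression is measured in HeLa cells by LiveBLAzer FRET fluorescence, with compound exposure lasting 5 h at 37 C and substrate loading 2.5 h at room temperature.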
% is set by controls: 0 for no effect and ±100 for the full control effect.

SMILES | activation
O=C(NC(=O)c1ccccc1Cl)Nc1ccc(OC(F)(F)F)cc1 | 0.863% (inactive)
C[N+]1(C)[C@@H]2CC[C@H]1CC(OC(=O)C(CO)c1ccccc1)C2 (stereo partly drawn) | 0.466% (inactive)
CN1CCc2cc(Cl)c(O)cc2[C@H]2c3ccccc3CC[C@@H]21 | -0.891% (inactive)
C=CCBr | 0.0989% [at 81.1 µM] (inactive)
CCC1COC(Cn2cncn2)(c2ccc(Cl)cc2Cl)O1 (stereo not drawn) | -1.05% (inactive)
CC(C)=CCN1CC[C@@]2(C)c3cc(O)ccc3C[C@@H]1[C@@H]2C | -0.105% [at 81.1 µM] (inactive)
COCCC#N | 0.949% (inactive)
Brc1ccc(Oc2ccc(Br)cc2Br)c(Br)c1 | 2.6% (inactive)
CCN(CC)CCN1C(=O)CN=C(c2ccccc2F)c2cc(Cl)ccc21 | 0.196% (inactive)
C=CCOC(=O)c1ccccc1N | -0.302% [at 81.1 µM] (inactive)
Oc1ccc([C@H]2CNCc3c2ccc(O)c3O)cc1O | 0.918% (inactive)
c1ccc2nc(N3CCNCC3)ccc2c1 | 1.45% (inactive)
N#Cc1c[nH]cc1-c1cccc2c1OC(F)(F)O2 | -0.595% (inactive)
O=[N+]([O-])c1ccccc1-c1ccccc1 | -0.602% (inactive)
Nc1nc(N)nc(Cl)n1 | -1.4% (inactive)
CCCCN(CCCC)C(=S)[S-].CCCCN(CCCC)C(=S)[S-].[Ni+2] | 4.16% (inactive)
CNC(=O)O/N=C(\C)C(C)S(C)(=O)=O (stereo not drawn) | 0.829% [at 765 µM] (inactive)
COP(=S)(NC(C)C)Oc1ccc(C)cc1[N+](=O)[O-] (stereo not drawn) | -1.52% (inactive)
OCC(Br)CBr (stereo not drawn) | -0.0046% [at 81.1 µM] (inactive)
CC(C)N(C(=O)SC/C(Cl)=C/Cl)C(C)C | 0.639% [at 81.1 µM] (inactive)
COc1ccc2c(c1OC)C(=O)O[C@@H]2[C@H]1c2cc3c(cc2CCN1C)OCO3 | -0.156% (inactive)
ClSC(Cl)(Cl)Cl | 1.78% (inactive)
CCN(CC)C(=O)N[C@@H]1C=C2c3cccc4[nH]cc(c34)C[C@@H]2N(C)C1 | 0% (inactive)
